The panel holds about 83,000 compounds, 20% with a hit somewhere; the sample as a whole holds those more often.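 Cell lines were cultured in 96-well plates, exposed to a single compound concentration, and assessed for percent growth 48 hours later.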 The source made the active and inactive calls. Rule for the calls: active = growth percent below 10; inactive = the rest.
system: HL-60(TB) leukemia; experiment: NCI-60 one-dose screen, 48 h (100 = growth as untreated, 0 = no growth, -100 = all killed); settings: 10 µM unless noted

SMILES	growth
CCOC(=O)C1=C(C)N=C2Sc3cccc(OC)c3N2[C@H]1c1ccccn1	105% (inactive)
O=C(CCCCCCN1CC(=O)N2[C@@H](c3ccc(Cl)cc3)c3[nH]c4ccccc4c3C[C@H]2C1=O)NO	46.8% (inactive)
CC1(C)C(O)NC(Cl)=C(C#N)C1(C#N)C#N (stereo not given)	114% (inactive)
COc1ccc2c(O)c(/C=C3\N=Nc4ncccc43)oc2c1C[C@@H]1CCNC[C@H]1F	-23.3% (active)
Cc1nc(Nc2cccnc2)sc1C(=O)/C=C/c1ccc(F)cc1	12.6% (inactive)
COc1ccc(-c2nnc(SCC(=O)Nc3ccc(C(=O)/C=C/c4cc(OC)c(OC)c(OC)c4)cc3)n2-c2ccccc2)cc1OC	46.1% [100 µM] (inactive)
Cc1ccccc1C(=O)c1ccccc1C(=O)O	106% (inactive)
C[C@H]1[C@H](C)CC[C@]2(COC(=O)CCC(=O)O)CC[C@]3(C)C(=CC[C@@H]4[C@@]5(C)CCCNC(C)(C)[C@@H]5CC[C@]43C)[C@H]12	49.3% [100 µM] (inactive)
COc1ccc(Cn2cc3c(c2-c2ccccc2)CCc2cnoc2-3)cc1	4.48% (active)
NS(=O)(=O)c1ccc(-n2ncc3c(NC4CCCCC4)ncnc32)cc1	70.7% (inactive)
Nc1nc(N)c2cc(CNc3ccc(Cl)c(Cl)c3)ccc2n1	1.98% (active)
COc1ccc(-c2csc(NC(=O)Nc3nc(-c4ccc(OC)cc4)cs3)n2)cc1	80.6% (inactive)
Nc1c(C(=O)c2ccc(Cl)s2)sc2nc3c(cc12)CCCC3	106% (inactive)
COc1cc2ncnc(Nc3ccc(O)cc3)c2cc1OC	83.5% (inactive)
O=c1oc2ccccc2cc1-c1csc(N/N=C/c2cc3ccccc3nc2Cl)n1	116% (inactive)
Cc1csc(NC(c2ccccc2)c2c(C)nc3ccccn23)n1 (stereo not given)	111% (inactive)
O=C1NC(=C(Cl)Cl)/C(=N\S(=O)(=O)NCc2ccccc2)N1	97% (inactive)
c1ccc(CNc2ccc3nc(CCC4CCCCC4)[nH]c3c2)cc1	47% (inactive)
Nc1c(C(=O)Nc2ccccn2)sc2nc3c(cc12)C(O)CCC3 (stereo not given)	9.6% (active)
Cc1ccc(C2=Nc3c(N)nc(N)nc3NC(c3cccc(Nc4ccnc5cc(C(F)(F)F)ccc45)c3)C2)cc1 (stereo not given)	-11.3% (active)

SMILES	growth
COC(=O)/C(CCC=C(C)C)=C1\[C@@H](OC(C)=O)C[C@@]2(C)[C@H]1CC(=O)[C@H]1[C@@]3(C)CC[C@H](NCc4ccccc4)[C@@H](C)[C@@H]3CC[C@@]12C	84.7% (inactive)
COc1ccc(CN2c3ccccc3Oc3ccccc32)cc1O	15.6% (inactive)
N#CN1CC[C@H](C(=O)Nc2cc3cc(C(N)=O)ccc3cn2)C1	-37.1% (active)
O=C1OC(/C=C/c2ccccc2)=NC/1=C/c1ccccc1[N+](=O)[O-]	96.2% (inactive)
C#CCn1c2c(c3ccccc31)C[C@]1(C)[C@H]3CC[C@@H]4[C@@H]5C(=CCC[C@H]5C(=C)C)CC[C@@]4(C)[C@]3(C)CC[C@H]1C2(C)C	101% (inactive)
O=C1CC[C@@H](C(=O)N[C@H]2CSSC[C@@H](C(=O)NCCc3ccccc3)NC(=O)[C@H](Cc3ccccc3)NC(=O)[C@@H]3CCCN3C(=O)[C@@H]3CCCN3C2=O)N1	76.3% (inactive)
N#CC1C(=N)Cc2ccccc2-c2ccccc21 (stereo not given)	28.2% (inactive)
CC[C@H](C)[C@H](NC(=O)[C@H](CCCCN)NC(=O)[C@H](CCCCN)NC(=O)[C@@H](NC(=O)[C@@H](NC(=O)[C@@H](N)Cc1cnc[nH]1)[C@@H](C)CC)[C@@H](C)CC)C(=O)N[C@@H](CCCNC(=N)N)C(=O)N[C@H](C(=O)N[C@@H](Cc1c[nH]c2ccccc12)C(=O)N[C@@H](Cc1ccc(O)cc1)C(=O)N[C@@H](CCCNC(=N)N)C(=O)N[C@@H](CCCCN)C(=O)N[C@@H](C)C(=O)N[C@@H](Cc1c[nH]c2ccccc12)C(=O)N[C@@H](Cc1cnc[nH]1)C(=O)N[C@H](C(=O)N[C@@H](CC(C)C)C(=O)NCC(=O)N[C@@H](CCCCN)C(=O)N[C@H](C(N)=O)C(C)C)C(C)C)[C@@H](C)O	89.5% (inactive)
COC(=O)C(OC(C)=O)C(OC(C)=O)c1ccc(OC)c(OC)c1 (stereo not given)	81.3% (inactive)
COc1cc2ncn3c(=O)c4c5c(sc4nc3c2cc1OC)CCCC5	106% (inactive)
CCN(CC)C(=O)C1(C)CCCC2(C)c3cc(OC(C)=O)ccc3CCC12 (stereo not given)	71.2% (inactive)
O=C(Nc1ncc([N+](=O)[O-])s1)c1cccc([N+](=O)[O-])c1	2.45% (active)
CCN1/C(=C/C(C)=C/c2sc3ccc4ccccc4c3[n+]2CC)Sc2ccc3ccccc3c21	-52.1% (active)
Cc1ccc(-c2nc(C#N)c(S(=O)(=O)NCCO)o2)cc1	-20.1% (active)
CC(C)CCN(CCC(C)C)CC(=O)Nc1ccc(S(=O)(=O)c2ccc(NC(=O)CN(CCC(C)C)CCC(C)C)cc2)cc1	19.1% (inactive)
Cn1cc(-c2ccc3ncc(-c4ccc(CC(=O)Nc5cc(C(C)(C)C)no5)cc4)nc3c2)cn1	40.4% (inactive)
CC(=O)N/C(=C1/OC(C(O)C(O)C(O)CO)CN1C)[P+](c1ccccc1)(c1ccccc1)c1ccccc1 (stereo not given)	97.9% (inactive)
Cc1ccc2c(-n3nc(C#N)c(C#N)c3N)cc(=O)[nH]c2c1	109% (inactive)
COc1ccc2[nH]cc(-c3nc(-c4c[nH]c5ncccc45)cs3)c2c1	13.9% (inactive)
O=C1c2ccccc2C(=O)c2c1oc1ccc3ccccc3c21	100% (inactive)
